Lamin A splicing: qHTS Assay for Modulators of Lamin A Splicing | HeLa LMNA splicing GFP/RFP minigene ratio, 48 h | Potency, µM (highest dose often 46.1 µM), actives largely listed as inhibitors | 0.01% of 200,000 active | AID 1487, 2009; active = well fitted inhibition curve with a large enough effect in the signal ratio, with a control signal flat, not every such curve was filed as active; inconclusive = small, poorly fitted or top-dose-only effect, or effect the other way, or a change in a side signal; the % refers to the signal ratio
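S3 HeLa stable clones carrying a lamin A-EGFP splicing minigene plus DsRed2 were seeded at 600 cells/well in Opti-MEM with 2% FBS, pin-dosed and incubated 48 h at 37°C. Acumen cytometry (488 nm) gave the GFP/RFP total-intensity ratio.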
KDM4E inh: qHTS Assay for Inhibitors of Human Jumonji Domain Containing 2E (JMJD2E) | Lysine-specific demethylase 4E (Homo sapiens), B2RXH2 | JMJD2E catalytic domain, FDH-coupled NADH fluorescence (FDH is formaldehyde dehydrogenase) | Potency, µM (doses to about 57.1 µM), most hits filed as inhibitors | 1.6% of 230,000 active | AID 2147, 2009; also: nearly all actives have a fitted effect of over 50% in size
HTT cytoprotect: qHTS Multiplex Assay to Identify Dual Action Probes in a Cell Model of Huntington: Cytoprotection (ATP); PC12 HTT-Q103 induced, cytoprotection, ATP luminescence, 40 h; Potency, µM (titrated, usually from 56.4 µM), hits mostly activators; 0.14% of 230,000 active; AID 1471, 2008; active = well fitted curve in the direction sought with a large enough effect; inconclusive = small, poorly fitted or top-dose-only effect, or another doubt; inactive = no such curve, though single readings can be large; an effect the other way counts as inactive or inconclusive; also: nearly all actives have a fitted effect of over 45% in size
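Readout: ATPlite luminescence (ATP level). Model: stable PC12, inducible Htt exon1 Q103-GFP. Inducer: tebufenozide, 100 nM final. Compounds: dose series. No G418 in medium.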
ALDH1A1 block: qHTS Assay for Inhibitors of Aldehyde Dehydrogenase 1 (ALDH1A1); Aldehyde dehydrogenase 1A1 (Homo sapiens), P00352; Purified ALDH1A1, NADH fluorescence, propionaldehyde substrate; AID 1030, 2008; 7.3% of 220,000 active; Potency, µM (titrated, usually from 75.3 µM), most hits filed as inhibitors
Target sequence (P00352 whole entry, looked up): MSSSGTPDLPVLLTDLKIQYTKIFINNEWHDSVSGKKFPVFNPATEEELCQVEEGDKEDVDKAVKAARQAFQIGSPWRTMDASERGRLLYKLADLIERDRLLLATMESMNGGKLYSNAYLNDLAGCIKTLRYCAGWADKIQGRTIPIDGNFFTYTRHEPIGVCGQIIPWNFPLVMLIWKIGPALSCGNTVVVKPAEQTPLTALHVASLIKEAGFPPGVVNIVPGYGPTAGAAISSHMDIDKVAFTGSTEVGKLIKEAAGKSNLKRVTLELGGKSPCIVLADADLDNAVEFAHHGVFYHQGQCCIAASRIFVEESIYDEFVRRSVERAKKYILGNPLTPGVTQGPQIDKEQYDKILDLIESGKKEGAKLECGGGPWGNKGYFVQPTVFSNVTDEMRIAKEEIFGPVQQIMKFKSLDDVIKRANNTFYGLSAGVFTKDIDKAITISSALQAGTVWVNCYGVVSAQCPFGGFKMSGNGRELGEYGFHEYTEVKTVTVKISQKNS
HPGD inh: qHTS Assay for Inhibitors of HPGD (15-Hydroxyprostaglandin Dehydrogenase) | 15-hydroxyprostaglandin dehydrogenase [NAD(+)] (Homo sapiens), P15428 | purified HPGD, NADH fluorescence kinetic, PGE2 substrate | Potency, µM, most hits filed as inhibitors | 4.3% of 150,000 active | AID 894, 2007
Target sequence (P15428 whole entry, looked up): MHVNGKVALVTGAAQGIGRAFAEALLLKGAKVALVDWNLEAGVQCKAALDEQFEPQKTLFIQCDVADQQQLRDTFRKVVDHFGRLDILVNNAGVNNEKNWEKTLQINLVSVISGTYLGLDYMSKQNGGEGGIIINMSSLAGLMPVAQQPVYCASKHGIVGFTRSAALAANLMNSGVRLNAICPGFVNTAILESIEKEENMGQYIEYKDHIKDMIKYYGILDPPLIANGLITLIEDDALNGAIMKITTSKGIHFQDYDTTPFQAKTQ
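NADH formation kinetics: reaction with 30 uM PGE2 and 1 mM NAD+ (final), 20 nM enzyme, Tris-HCl pH 8 with Tween 20, after 15 min compound preincubation at room temperature. Fluorescence change, last versus first of five reads.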
HttQ103 aggreg: qHTS Multiplex Assay to Identify Dual Action Probes in a Cell Model of Huntington: Aggregate Formation (GFP). PC12 HttQ103-GFP aggregates, Acumen cytometry, 40 h. Potency, µM (series often up to 46.1 µM), actives largely listed as inhibitors. 1.1% of 220,000 active; active = well fitted curve in the direction sought with a large enough effect; inconclusive = small, poorly fitted or top-dose-only effect, or another doubt; inactive = no such curve, though single readings can be large; an effect the other way counts as inactive or inconclusive; also: nearly all actives have a fitted effect of over 60% in size
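Quantitative HTS on tebufenozide-induced (100 nM) PC12 cells stably expressing polyQ103 Huntingtin exon 1–GFP. Reduction of bright GFP aggregates, detected by laser scanning cytometry after lysis, identified actives across the titration.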
A number is an active result; . = inactive; ? = inconclusive; / = not tested or not shown; [ ] = another dose, or the depositor's remark. A selection: hits, their analogues and other compounds. The true share with any hit is near 9.2%. Unless noted, calls follow the shape of the dose curve; as a rule, active = well fitted inhibition curve with a large enough effect (not every such curve was filed as active); inconclusive = small, poorly fitted or top-dose-only effect, or another doubt; inactive = no such curve, though single readings can be large or run the other way.

SMILES | Lamin A splicing | KDM4E inh | HTT cytoprotect | ALDH1A1 block | HPGD inh | HttQ103 aggreg
Cc1ccc(OCC(=O)OCc2cc(=O)n3c(C)csc3n2)cc1 | . | / | / | / | / | /
CCC1=C2CC[C@H]3C(=O)NC(=O)[C@H]3[C@H]2[C@@]2(Cc3ccccc3)C(=NCc3ccccc3)OC(=O)N2C1=O | / | . | . | . | . | /
O=C(NCCC1=CCCCC1)C(=O)NCC1OCCCN1S(=O)(=O)c1ccc(F)cc1 (centres undefined) | . | . | . | 22µM | / | .
CCNc1ncc2nc(-c3cc(F)cc(F)c3)c(=O)n(C[C@H]3CCCO3)c2n1 | . | / | . | ? | / | /
CC1(C)CC(=O)C(N=Nc2ccc(F)cc2)=C(O)C1 | / | . | .[10 µM] | / | / | .[9.22 µM]
CCN(CC)S(=O)(=O)c1cccc(C(=O)N/N=C/c2ccc(O)c(O)c2O)c1 | . | 7.94µM | .[0.074 µM] | 8.91µM | 25.1µM | .
CC(NC(=O)CNC(=O)C1O[C@@H]2OC(C)(C)O[C@@H]2[C@H]2OC(C)(C)O[C@@H]12)C(=O)O (some centres undefined) | / | . | . | . | / | .
O=[N+]([O-])c1ccc(Sc2nnnn2-c2ccccc2)nc1 | / | . | . | 22.4µM | / | ?
COC(=O)N1CC=CC1(C)C(=O)NCc1ccc(C)o1 (centres undefined) | / | . | . | ? | . | /
NC1=CC(=O)c2cccc3cccc1c23 | . | ? | . | 1µM | . | ?
Cc1cccc(NC(c2ccc(O)cc2)c2ccc3ccc(C)nc3c2O)n1 (centres undefined) | ? | ? | . | 7.9µM | 18µM | .
Nc1c(-c2ccccc2Cl)cnn1-c1cccc([N+](=O)[O-])c1 | . | . | . | . | 14µM | .
CCOC(=O)c1c(C)c(C(=O)N2CCCCCC2)c(C)n1C | . | . | . | . | 16µM | .
Cc1ccc(-n2cc(CNCCN3CCOC3=O)c(-c3cccc(C)c3)n2)cc1 | / | . | .[10 µM] | 7.08µM | / | .[9.22 µM]
O=C1[C@H]2[C@@H](C(=O)N1c1cccc3ccccc13)C1(C(=O)c3ccccc3C1=O)N1CCC[C@@H]21 | . | ? | . | 11.2µM | . | ?
O=C(c1cccc(F)c1)N1CCCC(C(=O)N2CCN(c3ccccc3)CC2)C1 (centres undefined) | / | . | .[10 µM] | / | / | .[9.22 µM]
O=C1N(Cc2ccccc2F)c2ccccc2C12OCCCO2 | . | . | . | 22µM | . | .
C[C@H]([C@H](C)N1CC(=O)NC(=O)C1)N1CC(=O)NC(=O)C1 | / | / | . | ? | / | /
COc1ccc(S(=O)(=O)Nc2cccc(-c3ccc(N4CCCCCC4)nn3)c2)c(OC)c1 | . | / | / | / | / | /
COc1ccc(C(=O)Nc2ccc(S(=O)(=O)NCc3ccco3)cc2)cc1OC | . | ? | .[10 µM] | . | . | .
CNc1ncnc2c1ncn2[C@H]1C[C@H](O)[C@@H](CO)O1 | / | / | . | . | / | /
COc1ccc(C(=O)NC(=S)Nc2ccc3oc(=O)ccc3c2)cc1 | . | . | .[10 µM] | . | . | .
COC(=O)c1ccc(C2/C(=C(/O)c3ccc(OC(C)C)cc3)C(=O)C(=O)N2c2cc(C)on2)cc1 (centres undefined) | ? | . | .[0.074 µM] | . | . | .
C=CCc1cc(OC)c(O)c(C(=O)NCCO)c1 | / | / | . | / | / | .
COc1cc(OC)c2c(c1)OC(=O)CC2c1ccccc1OC (centres undefined) | / | / | . | . | . | /
SMILES | Lamin A splicing | KDM4E inh | HTT cytoprotect | ALDH1A1 block | HPGD inh | HttQ103 aggreg
O=C(CN1CCN(c2ccc(O)cc2)CC1)NC(c1ccccc1)c1ccccc1 | . | . | .[10 µM] | 13µM | ? | .
Cc1noc(NS(=O)(=O)c2ccc(NC(=O)CSc3n[nH]c(-c4ccccc4)n3)cc2)c1C | . | . | . | . | 4.5µM | .
O=C(O)CN1C(=O)/C(=C/c2ccc(SCc3ccccc3)o2)SC1=S | ? | ? | . | 3.5µM | / | .
CN(C)CC#Cc1cncc(C(=O)NNC(=O)Nc2ccc(Cl)cc2)c1 | ? | . | .[10 µM] | 25µM | / | .[9.22 µM]
O=C(O)c1ccc(CSc2nc3ccccc3o2)cc1 | . | . | . | . | 28.2µM | .
CC(C)(C)c1ccc(S(=O)(=O)NCCc2ccncc2)cc1 | ? | . | . | ? | . | 22µM
CCOC(=O)C1=C(C)NC(=S)N(C=O)C1c1ccccc1 (centres undefined) | . | . | .[10 µM] | 2µM | / | .
CC(=O)Nc1sc2c(c1C(c1ccncc1)N1CCOCC1)CCCC2 (centres undefined) | ? | . | . | 25µM | / | .
Cc1nn(-c2ccccc2)c(/N=C/c2ccc(O)cc2)c1-c1ccccc1 | . | . | .[10 µM] | . | . | .
CCc1ccc(S(=O)(=O)NC(=S)Nc2ccccc2)cc1 | / | . | ? | 31.6µM | / | .
Cc1cc2cc(CN(C(=O)C3CC3)C3CCCC3)c3nnnn3c2cc1C | . | . | .[10 µM] | 0.199µM | . | .
Nc1c(S(=O)(=O)O)cc(Nc2ccc(Nc3nc(Cl)nc(Nc4ccc(S(=O)(=O)O)cc4)n3)c(S(=O)(=O)O)c2)c2c1C(=O)c1ccccc1C2=O | ? | . | .[1.9 µM] | . | 16µM | /
Cc1cnc(C(=O)Nc2ccc(C(C)C)cc2)cn1 | ? | . | . | . | / | .
CCSc1nnc(NC(=O)c2cc(C)nc3ccccc23)s1 | . | . | . | . | 28.2µM | .
CC(=O)c1ccc(NC(=O)COCc2cc(-c3ccc(F)cc3)on2)cc1 | . | / | / | / | / | /
COc1ccc(Cn2c(SCc3cc(C)ccc3C)nc3cc(OC)c(OC)cc3c2=N)cc1 | ? | . | .[10 µM] | ? | ? | 3.2µM
N#CC1=C(SCc2ccccc2Cl)NC(=O)C(C(N)=O)C1 (centres undefined) | . | . | .[10 µM] | 16µM | . | .
CC1CCCN(c2ccc(C(=O)NCC3CCCO3)cn2)C1 (centres undefined) | . | . | .[10 µM] | . | 11.2µM | .
COc1ccc(-c2cc(=O)c3ccccc3o2)cc1OC | . | ? | / | ? | ? | /
OCCN1CCN(c2ncnc3ccc(Br)cc23)CC1 | . | . | . | . | . | 4.47µM
O=C(c1cccc(F)c1)N1CCC[C@@]2(CCN(Cc3ccccc3)C2)C1 | / | / | ? | . | 17.8µM | /
O=C(N/N=C/c1coc2ccccc2c1=O)c1cc(O)cc(O)c1 | / | . | . | ? | / | .
Clc1ccccc1-c1nnc2sc(CCc3ccccc3)nn12 | ? | . | .[0.074 µM] | 4µM | 8.9µM | .
CC(=O)N1CCN(c2ccc(Nc3nc(C)nc4c3oc3ccccc34)cc2)CC1 | ? | ? | . | ? | . | .
O=C(OCC(=O)c1c[nH]c2ccccc12)c1ccc([N+](=O)[O-])s1 | / | . | . | 0.708µM | / | .
CCOc1ccc2nc(/N=C/c3c(C)[nH]n(-c4ccc(C)cc4)c3=O)sc2c1 | . | . | .[10 µM] | . | ? | .
COc1ccc(C/C(C)=N/NC(=S)Nc2ccccc2)cc1 | . | . | .[10 µM] | 22µM | . | .
CCN=C1SC(CC(=O)NCCc2ccc(OC)cc2)C(=O)N1CC (centres undefined) | . | . | . | . | . | .

Assay outcomes as filed in PubChem.
